Source: PubChem BioAssay (NCI)
Compounds without any hit were thinned out: in the full panel of roughly 83,000, 20% have a hit.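 96-well plates, one dose, 48 hours. Percent growth reported; active if below 10.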 The source made the active and inactive calls.

What was measured:
Assay in all cases: NCI-60 one-dose screen, 48 h (100 = growth as untreated, 0 = no growth, -100 = all killed)
NCI-H23 lung = conditions: 10 µM unless noted
NCI-H226 lung = conditions: 10 µM unless noted
NCI-H322M lung = conditions: 10 µM unless noted
HOP-62 NSCLC = conditions: 10 µM unless noted
NCI-H460 lung = conditions: 10 µM unless noted
HOP-92 NSCLC = conditions: 10 µM unless noted
NCI-H522 lung = conditions: 10 µM unless noted
A549/ATCC NSCLC = conditions: 10 µM unless noted
786-0 renal = conditions: 10 µM unless noted
COLO 205 colon = conditions: 10 µM unless noted
DU-145 prostate = conditions: 10 µM unless noted
K-562 leukemia = conditions: 10 µM unless noted
MALME-3M melanoma = conditions: 10 µM unless noted
MDA-MB-231 breast = conditions: 10 µM unless noted
RXF 393 renal = conditions: 10 µM unless noted
SF-268 CNS = conditions: 10 µM unless noted
SF-295 CNS = conditions: 10 µM unless noted
SF-539 CNS = conditions: 10 µM unless noted
UACC-257 melanoma = conditions: 10 µM
M14 melanoma = conditions: 10 µM unless noted

Measured: growth

NCCSC(c1ccccc1)(c1ccccc1)c1ccccc1
active: NCI-H460 lung 7.06% | HOP-92 NSCLC -2.14% | NCI-H522 lung -20.7% | COLO 205 colon -42.8% | DU-145 prostate -1.74% | K-562 leukemia 3.65% | MDA-MB-231 breast -24.2% | RXF 393 renal -7.93% | SF-295 CNS -45.9% | SF-539 CNS -46.1% | M14 melanoma -9.88%
inactive: NCI-H23 lung 25.1% | NCI-H226 lung 68.6% | NCI-H322M lung 29.5% | HOP-62 NSCLC 40.8% | A549/ATCC NSCLC 19.9% | 786-0 renal 37.9% | MALME-3M melanoma 27.5% | SF-268 CNS 27.4% | UACC-257 melanoma 47.7%

COc1cc(OC)c(C(=O)/C=C/c2cccc(C#N)c2)c(OC)c1
inactive: DU-145 prostate 15.3% | K-562 leukemia 13.7% | MALME-3M melanoma 35.4% | MDA-MB-231 breast 17.1% | SF-268 CNS 13.5% | UACC-257 melanoma 32.2%
active: NCI-H23 lung -7.14% | NCI-H226 lung 3.93% | NCI-H322M lung -1.49% | HOP-62 NSCLC -9.93% | NCI-H460 lung 0.36% | HOP-92 NSCLC -5.88% | NCI-H522 lung -25.9% | A549/ATCC NSCLC 2.27% | 786-0 renal 9.74% | COLO 205 colon -6.79% | RXF 393 renal -3.8% | SF-295 CNS 1.75% | SF-539 CNS -7.41% | M14 melanoma 6.71%

O=C(/C=C/c1ccccc1)n1c(-c2ccc(Cl)cc2)nc2ccccc21
inactive: NCI-H322M lung 45% | DU-145 prostate 11.1% | K-562 leukemia 39.8% | MALME-3M melanoma 15.9%
active: NCI-H23 lung -24.5% | NCI-H226 lung -55.3% | HOP-62 NSCLC -48.8% | NCI-H460 lung 0.538% | HOP-92 NSCLC -39.4% | NCI-H522 lung -72.4% | A549/ATCC NSCLC -4.99% | 786-0 renal -17.7% | COLO 205 colon -60.8% | MDA-MB-231 breast -26.5% | RXF 393 renal -65.2% | SF-268 CNS -11.9% | SF-295 CNS -52% | SF-539 CNS -48.4% | UACC-257 melanoma -64.4% | M14 melanoma -37.3%

COc1ccc(/C=C/c2nc(N3CCOCC3)c3cc(F)c(F)cc3n2)cc1OC
inactive: NCI-H23 lung 34.8% | NCI-H226 lung 33.2% | NCI-H322M lung 70.2% | HOP-62 NSCLC 86.8% | NCI-H460 lung 36.4% | HOP-92 NSCLC 33.7% | NCI-H522 lung 26% | A549/ATCC NSCLC 30.9% | 786-0 renal 45.4% | COLO 205 colon 15.6% | DU-145 prostate 53.5% | K-562 leukemia 16.4% | MALME-3M melanoma 42.3% | MDA-MB-231 breast 55.4% | RXF 393 renal 48.6% | SF-268 CNS 53.5% | SF-295 CNS 19.3% | SF-539 CNS 56.8% | UACC-257 melanoma 20.5% | M14 melanoma 28%

COc1ccc(/C=N/NC(=O)Cn2c(Cc3cccc4ccccc34)nc3ccccc32)cc1
inactive: NCI-H23 lung 90.3% | NCI-H226 lung 92.7% | NCI-H322M lung 84.5% | HOP-62 NSCLC 89.3% | NCI-H460 lung 106% | HOP-92 NSCLC 101% | NCI-H522 lung 77.7% | A549/ATCC NSCLC 95% | 786-0 renal 102% | COLO 205 colon 106% | DU-145 prostate 105% | K-562 leukemia 89.4% | MALME-3M melanoma 92.4% | MDA-MB-231 breast 91.2% | RXF 393 renal 109% | SF-268 CNS 95.6% | SF-295 CNS 88.9% | SF-539 CNS 90.7% | UACC-257 melanoma 99.4% | M14 melanoma 105%

CCOC(=O)CC(C#N)(CC(=O)OCC)C(=O)OCC
inactive: NCI-H23 lung 106% | NCI-H226 lung 94.5% | NCI-H322M lung 112% | HOP-62 NSCLC 117% | NCI-H460 lung 115% | HOP-92 NSCLC 68% | NCI-H522 lung 114% | A549/ATCC NSCLC 84.6% | 786-0 renal 104% | COLO 205 colon 116% | DU-145 prostate 113% | K-562 leukemia 111% | MALME-3M melanoma 127% | MDA-MB-231 breast 101% | RXF 393 renal 99.6% | SF-268 CNS 111% | SF-295 CNS 101% | SF-539 CNS 107% | UACC-257 melanoma 73.9% | M14 melanoma 102%

c1ccc([P+](CCC[P+](c2ccccc2)(c2ccccc2)c2ccccc2)(c2ccccc2)c2ccccc2)cc1
inactive: NCI-H23 lung 89% | NCI-H226 lung 101% | NCI-H322M lung 79.5% | HOP-62 NSCLC 75.3% | NCI-H460 lung 77.6% | HOP-92 NSCLC 20.1% | NCI-H522 lung 43.1% | A549/ATCC NSCLC 86.9% | 786-0 renal 92.5% | COLO 205 colon 45.4% | DU-145 prostate 86.7% | K-562 leukemia 23.2% | MALME-3M melanoma 65.6% | MDA-MB-231 breast 93.7% | RXF 393 renal 104% | SF-268 CNS 69.2% | SF-295 CNS 73.4% | SF-539 CNS 88% | UACC-257 melanoma 37% | M14 melanoma 80.9%

COc1ccc(C2CC(=O)Nc3c2c(C)nn3-c2nc3ccccc3[nH]2)cc1OC (stereo not given)
inactive: NCI-H23 lung 48.7% | NCI-H226 lung 58.7% | NCI-H322M lung 75.9% | HOP-62 NSCLC 67.8% | NCI-H460 lung 63.7% | HOP-92 NSCLC 89.3% | NCI-H522 lung 98.2% | A549/ATCC NSCLC 61.1% | 786-0 renal 87.5% | COLO 205 colon 106% | DU-145 prostate 86.6% | K-562 leukemia 63% | MALME-3M melanoma 38.5% | MDA-MB-231 breast 87.1% | RXF 393 renal 12.2% | SF-268 CNS 69.9% | SF-539 CNS 97.7% | UACC-257 melanoma 89% | M14 melanoma 48.1%
active: SF-295 CNS -9%

CCn1cc(C(=O)O)c(=O)c2cc(F)c(N3CCN(S(=O)(=O)c4cccc5ccccc45)CC3)cc21
inactive: NCI-H226 lung 21.9% | HOP-62 NSCLC 15.1% | 786-0 renal 24.3% | DU-145 prostate 18.9% | K-562 leukemia 15.4% | MDA-MB-231 breast 23.9% | RXF 393 renal 29% | SF-268 CNS 16.4% | SF-539 CNS 17.4% | UACC-257 melanoma 14% | M14 melanoma 17.9%
active: NCI-H23 lung 0.0593% | NCI-H322M lung -14.5% | NCI-H460 lung 8.04% | HOP-92 NSCLC -8.49% | NCI-H522 lung -33.9% | A549/ATCC NSCLC 3.78% | COLO 205 colon -87.6% | MALME-3M melanoma -16% | SF-295 CNS 7.68%

O=C(CNc1c(Cl)cccc1Cl)Nc1ccc(-c2nc3ccccc3s2)cc1
active: NCI-H522 lung -93.4% | MALME-3M melanoma -50%
inactive: NCI-H23 lung 40.9% | NCI-H226 lung 54.4% | NCI-H322M lung 94.6% | HOP-62 NSCLC 118% | NCI-H460 lung 91.2% | HOP-92 NSCLC 94.2% | A549/ATCC NSCLC 85.7% | 786-0 renal 24.1% | COLO 205 colon 87.7% | DU-145 prostate 85.7% | K-562 leukemia 10.5% | MDA-MB-231 breast 56.9% | RXF 393 renal 86.6% | SF-268 CNS 46.2% | SF-295 CNS 97.4% | SF-539 CNS 79.9% | UACC-257 melanoma 96.5% | M14 melanoma 55.7%

CN(C)c1ncc(-c2ccc(C(F)(F)F)cc2)c(NC2CCCCCC2)n1
active: HOP-92 NSCLC -1.97% | MALME-3M melanoma 5.4%
inactive: NCI-H23 lung 58.5% | NCI-H226 lung 61.9% | NCI-H322M lung 95.4% | HOP-62 NSCLC 88.2% | NCI-H460 lung 55.4% | NCI-H522 lung 43.6% | A549/ATCC NSCLC 57.5% | 786-0 renal 67.2% | COLO 205 colon 50% | DU-145 prostate 84.9% | K-562 leukemia 28.2% | MDA-MB-231 breast 83.4% | RXF 393 renal 78.8% | SF-268 CNS 80.8% | SF-295 CNS 32.7% | SF-539 CNS 97.3% | UACC-257 melanoma 38.1% | M14 melanoma 44.5%

COc1ccc(/C=C/c2nc(N3CCOCC3)c3nc(Cl)c(Cl)cc3n2)cc1OC
inactive: NCI-H23 lung 99.7% | NCI-H226 lung 102% | NCI-H322M lung 145% | HOP-62 NSCLC 115% | NCI-H460 lung 106% | HOP-92 NSCLC 105% | NCI-H522 lung 83.1% | A549/ATCC NSCLC 96.5% | 786-0 renal 99.8% | COLO 205 colon 105% | DU-145 prostate 101% | K-562 leukemia 77.7% | MALME-3M melanoma 144% | MDA-MB-231 breast 110% | RXF 393 renal 109% | SF-268 CNS 105% | SF-295 CNS 87.9% | SF-539 CNS 98.8% | UACC-257 melanoma 111% | M14 melanoma 103%

Cc1ccc(Nc2ncnc3c2sc2ncccc23)cc1
inactive: NCI-H23 lung 101% | NCI-H226 lung 91.7% | NCI-H322M lung 95.9% | HOP-62 NSCLC 103% | NCI-H460 lung 97.6% | HOP-92 NSCLC 106% | NCI-H522 lung 106% | A549/ATCC NSCLC 98.2% | 786-0 renal 101% | COLO 205 colon 107% | DU-145 prostate 108% | K-562 leukemia 53.8% | MALME-3M melanoma 107% | MDA-MB-231 breast 103% | RXF 393 renal 88.2% | SF-268 CNS 97.6% | SF-295 CNS 110% | SF-539 CNS 100% | UACC-257 melanoma 99.5% | M14 melanoma 101%

O=C1N=C(c2c(-c3[nH]c(=O)c4ccc(Br)cc4c3O)c(O)c3ccccc3c2O)C(=O)c2cc(Br)ccc21
active: NCI-H23 lung -43% | NCI-H226 lung -30.4% | NCI-H322M lung -3.29% | HOP-62 NSCLC -52.9% | NCI-H460 lung -80.9% | HOP-92 NSCLC -13.2% | NCI-H522 lung -31.4% | A549/ATCC NSCLC -32.2% | 786-0 renal -63.2% | DU-145 prostate -38.2% | MALME-3M melanoma -74.3% | MDA-MB-231 breast -8.73% | RXF 393 renal -76.1% | SF-268 CNS -41.4% | SF-539 CNS -57.7% | UACC-257 melanoma -51.6% | M14 melanoma -31.9%
inactive: COLO 205 colon 73.1% | K-562 leukemia 14.3% | SF-295 CNS 17.2%

COc1cc(NCCN=C(N)NC(N)=NC(C)C)c2ncccc2c1
inactive: NCI-H23 lung 44.7% | NCI-H226 lung 94.7% | NCI-H322M lung 47.4% | HOP-62 NSCLC 94.8% | NCI-H460 lung 82.1% | HOP-92 NSCLC 33.2% | A549/ATCC NSCLC 91.4% | 786-0 renal 105% | COLO 205 colon 20.4% | DU-145 prostate 103% | K-562 leukemia 55.5% | MDA-MB-231 breast 69.3% | RXF 393 renal 101% | SF-268 CNS 45.1% | SF-295 CNS 108% | UACC-257 melanoma 72.1% | M14 melanoma 88.6%
active: NCI-H522 lung -3.01% | MALME-3M melanoma -11% | SF-539 CNS 6.08%
